Compound activity deposited in PubChem by several laboratories.
Cav32 inh – Cav3.2 calcium influx blockers – cell-based, Fluo-4 calcium fluorescence, FDSS, MLSMR library, primary screen. Voltage-dependent T-type calcium channel subunit alpha-1H (Homo sapiens), O95180. 4% of 100,000 active. Cav3.2-expressing cells; hits give low values. B-score at 10 µM. AID 449739, 2010;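 active means single-dose well whose peak fluorescence ratio is a statistical outlier from its plate by either plate-standardised score or position-corrected B-score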
CYP2C19 inh – blockers of cytochrome P450 2C19 activity – biochemical, luminescence, ADME assay, primary screen | P33261 | CYP2C19 Supersomes, luciferin-H EGE luminescence, 30 min | inhibition, % at 5 µM | 21% of 96,000 active;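 active means CYP2C19 inhibition above a set limit at 5 µM in the primary screen, cut at about 50% in these data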
CYP2C9 activ – human CYP2C9 activators, primary screen, biochemical, luminescence; Cytochrome P450 2C9 (Homo sapiens), P11712; recombinant CYP2C9, luciferin-H conversion; hits give high values; factor 1 = untreated enzyme, 0 = blocked; activation factor at 5 µM; 1.4% of 96,000 active; AID 1024, 2008;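 active means activation factor of 2 or more for CYP2C9 at a 5 µM dose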
CYP2C19 act – human CYP2C19 activators, primary screen, biochemical, luminescence | recombinant CYP2C19, luciferin-H EGE luminescence; hits give high values; 0 = fully inhibited enzyme, 1 = untreated enzyme | AID 1025, 2008 | Cytochrome P450 2C19 (Homo sapiens), P33261 | activation factor at 5 µM | 96,000 tested, under 10 active;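 active means activation factor of at least 2 at 5 µM in the primary screen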
CYP2C9 inhib – blockers of cytochrome P450 2C9 activity – biochemical, luminescence, ADME assay, primary screen; AID 777, 2007; 20% of 96,000 active; CYP2C9 Supersomes, luciferin-H conversion; P11712; inhibition, % at 5 µM;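 active means blocking of liver enzyme CYP2C9 beyond about 50% at 5 µM, limit read from the data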
Hits are given with their value; i = inactive; nt = no result given. This is a sample that favours compounds with a hit; in the whole collection about 27% have one here.

SMILES | Cav32 inh | CYP2C19 inh | CYP2C9 activ | CYP2C19 act | CYP2C9 inhib
CN(Cc1ccccc1)S(=O)(=O)c1ccc(Cl)nc1 | i | 70 | i | i | i
NC(=O)c1nsc(C(=O)N(CC(=O)NCc2ccc3c(c2)OCO3)C2CCCC2)c1N | i | i | i | i | i
COc1ccc(CN(CCN2CCOCC2)C(=O)c2c(F)cccc2F)cc1OC | i | 52.3 | i | i | i
CCNC(=O)c1ccccc1NC(=O)c1cccc(S(=O)(=O)N2CCC(C)CC2)c1 | i | 59 | i | i | 68
O=S(=O)(NCC(c1cccnc1)N1CCN(c2ccccc2)CC1)c1cc(F)ccc1F (stereo not given) | i | i | i | i | i
CCOC(=O)C1=C(c2ccccc2)NC(SCC(N)=O)=C(C#N)C1c1cccnc1 (stereo not given) | i | 68.1 | i | i | 62.7
O=C(CN1C(=O)COc2ccccc21)N(Cc1cccnc1)Cc1ccccc1F | i | i | i | i | 53.9
O/N=C(/CN(O)/C=C1/C=CC=N1)c1cccs1 | i | i | i | i | i
O=C(CSc1nccc(=O)[nH]1)c1ccccc1Br | i | i | i | i | 55.0
CCC(=O)N=c1sc2c(C)cc(C)cc2n1CC(=O)OC | i | i | i | i | i
O=C(C1CCCN(Cc2ccccc2)C1)N1CCc2ccccc2C1 (stereo not given) | nt | i | i | i | i
COC(=O)c1cc(NC(=O)CN2CCOCC2)cc(C(=O)OC)c1 | i | i | i | i | i
CCN=C(Nc1ccc(Cl)cc1)c1cccnc1 | i | i | i | i | i
Cc1nc(Sc2ccccc2)c(C#N)cc1-c1ccccc1 | i | 58 | i | i | 70
COc1ccc(C2C(C(=O)c3sc(C)nc3C)=C(O)C(=O)N2CCN2CCOCC2)cc1 (stereo not given) | i | nt | nt | nt | nt
Cc1ccc2c(c1)c1c3n2CCCN(Cc2ccccc2)C3CCC1 (stereo not given) | i | 60.6 | i | i | i
CC1(C(=O)O)CCC(C(=O)Nc2ccc(S(N)(=O)=O)cc2)C1(C)C (stereo not given) | i | i | i | i | i
O=c1c2ccccc2nc(-c2ccccc2)n1Cc1ccco1 | i | i | i | i | i
Cc1ccc(NC(=O)c2ccc(CSc3nnc(-c4ccncc4)n3C)cc2)cc1 | i | i | i | i | 65.8
Cc1noc(C)c1COC(=O)CCc1nc2ccccc2s1 | i | 59 | i | i | i
COCCOC(=O)c1c(C)nc(SCC(=O)Nc2ccc(OC)cc2)c(C#N)c1-c1ccco1 | i | i | i | i | 54.0
O=C(CN1CCCC1)NCC12CC3CC(CC(C3)C1)C2 | i | i | i | i | i
Cc1ccccc1N1CCN(S(=O)(=O)c2ccc3oc(=O)ccc3c2)CC1 | i | i | i | i | 80
N#CCCN1CCN(C(=S)c2ccc(-c3ccc(Cl)cc3)o2)CC1 | i | 62 | i | i | i
Cc1nn(C(=O)c2cc3sccc3[nH]2)c(C)c1C | i | i | i | i | i
SMILES | Cav32 inh | CYP2C19 inh | CYP2C9 activ | CYP2C19 act | CYP2C9 inhib
COCC(C)n1c(SCC(=O)NC(=O)Nc2ccc3c(c2)OCCO3)nc2ccccc2c1=O (stereo not given) | i | 52.1 | i | i | 78.0
COC(=O)C[C@H]1c2cc(C(F)(F)F)ccc2S(=O)(=O)N1C1CCCC1 | i | nt | nt | nt | nt
COc1ccc(-n2c(C)cc(C(=O)COc3ccc(-n4cnnn4)cc3)c2C)cc1 | i | i | i | i | i
CC(c1ccccc1)C1C(C#N)=C(N)SC(N)=C1C#N (stereo not given) | -5 | 93 | i | i | i
Cc1ccccc1-n1c(SCc2c(C)noc2C)nnc1-c1cccnc1 | i | i | i | i | i
Cc1occc1-c1nnc(SCC(=O)Nc2ccccc2-c2ccccc2)n1C | i | 76.5 | i | i | 76.1
CC1Cc2nc(SCC(=O)c3ccccc3)n(Cc3ccccc3)c(=O)c2S1 (stereo not given) | -6.3 | i | i | i | 97
O=C(NCc1ccc(Cl)cc1)c1cnn2ccccc12 | i | 76 | i | i | i
Cc1cc(C(=O)CSc2nnc(-c3ccccc3)n2-c2ccccc2)c(C)n1-c1ncn[nH]1 | i | 62 | i | i | 58
Cc1ccc2cc(CNC(C)C)c(=O)[nH]c2c1 | i | i | i | i | i
C=CCN(CC=C)S(=O)(=O)c1ccc(NC(=S)NC(=O)c2ccco2)cc1 | i | i | i | i | i
CCOC(=O)c1nn(-c2ccccc2)c(=O)cc1SC(C)C | i | i | i | i | i
COc1ccc(Cl)cc1N/C(N)=N/c1nc(CSc2ccc(C)cc2)cc(=O)[nH]1 | i | 52 | i | i | 76
CCOc1ccc(S(=O)(=O)NCc2ccco2)cc1 | i | i | i | i | i
COc1ccc(-c2nnc(SCC(=O)NC(C)c3ccccc3)o2)cc1 (stereo not given) | i | 59 | i | i | i
CCCC(C(=O)NC1CCCC1)N(Cc1ccc2c(c1)OCO2)C(=O)c1snc(C(N)=O)c1N (stereo not given) | i | 97 | i | i | 83
CNC(=O)Cn1nc(-c2ccc(C)c(S(=O)(=O)N(C)C)c2)c2ccccc2c1=O | i | nt | nt | nt | nt
CCOC(=O)N1CCC(NC(=O)c2cc3ccccn3n2)CC1 | nt | i | i | i | i
O=C(NCc1ccccc1)NC(=O)c1ccncc1 | i | 95 | i | i | 82
CCN(CC)C(=O)CSc1nc2ncc(Br)cc2[nH]1 | i | 69.0 | i | i | i
O=C(O)Cn1cc2c(n1)CCCC2 | i | i | i | i | i
COc1ccccc1CC(=O)N1CCN(c2cccc(C(F)(F)F)c2)CC1 | -4.8 | 72 | 2 | i | i
Cc1ccc2oc(-c3cccc(NC(=O)c4ccc(Br)o4)c3)nc2c1 | nt | i | i | i | 53
Cc1cccc(C(C)Nc2ccc([N+](=O)[O-])cn2)c1 (stereo not given) | -4.3 | i | i | i | 75
Fc1cccc(C2CC(c3cccc(Br)c3)Nc3nnnn32)c1 (stereo not given) | i | 95 | i | i | 95
SMILES | Cav32 inh | CYP2C19 inh | CYP2C9 activ | CYP2C19 act | CYP2C9 inhib
O=C(Nc1ccc(N2CCN(C(=O)c3ccc(Cl)cc3)CC2)cc1)c1ccc(Br)o1 | i | i | i | i | 56.7
CC(NC(=O)CSc1nc2ccccc2n1CCC#N)c1ccc(F)cc1 (stereo not given) | i | 94 | i | i | 55
CN(C)C(=O)Cn1cnc2c(cnn2-c2ccccc2Cl)c1=O | i | i | i | i | i
O=C(c1cn(-c2ccccc2)nc1-c1ccncc1)n1nnc2ccccc21 | i | nt | nt | nt | nt
CCOC(=O)C(C(=O)Nc1ccccn1)C1CCCCC1 (stereo not given) | i | i | i | i | i
CN1CCN(C(=O)c2ccc(CSc3nc4ccncc4n3Cc3ccc(F)cc3)cc2)CC1 | i | nt | nt | nt | nt
CN(CCc1ccccn1)C1CC(=O)N(c2ccc(Cl)cc2)C1=O (stereo not given) | i | i | i | i | i
COc1ccc(NS(=O)(=O)c2ccc(OC)c(OC)c2)cc1OC | i | nt | nt | nt | nt
O=C(c1ccc2c(c1)OCCO2)C1CCN(C(=O)c2ccc(F)c(F)c2)CC1 | -3.9 | 75 | i | i | i
COc1cc(/C=N/c2oc(-c3ccccc3)cc2C#N)ccc1O | i | i | i | i | i
Cc1nc2c(-c3ccc(F)cc3)c(C)nn2c(N2CCOCC2)c1C | i | i | i | i | i
